# Rab2 wt GTP = changes GTP binding to wildtype dog Rab2A, up or down; GST-Rab2 wt beads, Bodipy-GTP binding, flow cytometry; GTP binding activity, % at 10 µM; 190,000 tested, 0.19% active; P61105; AID 760;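 active means GTP binding activity at least 20 points away from 100%, either lowered or raised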;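 further: 0% = beads with excess unlabeled GTP and 100% = no-compound control corrected for plate trend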
# Cdc42 wt GTP = human Cdc42 wildtype GTP binding change, either direction. P60953. AID 761. 190,000 tested, 0.2% active. GST-Cdc42 beads, Bodipy-GTP binding, flow cytometry; actives lie on both sides. percent activity (GTP binding), % at 10 µM;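 active means percent activity GTP binding at least 20 points away from the 100% baseline, either down as inhibitor or up as activator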;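 further: median bead fluorescence of bound Bodipy-FL-GTP at 100 nM; 0% = excess unlabeled GTP control and 100% = no compound control; below 100% means less GTP binding so inhibitor and above means activator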
# Target sequence (P60953 whole entry, looked up): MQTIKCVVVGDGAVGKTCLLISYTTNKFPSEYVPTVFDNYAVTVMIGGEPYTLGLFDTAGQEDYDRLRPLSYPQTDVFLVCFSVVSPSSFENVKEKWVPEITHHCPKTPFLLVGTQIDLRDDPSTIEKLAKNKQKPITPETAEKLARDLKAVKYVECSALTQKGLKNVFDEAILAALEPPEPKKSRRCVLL
# Rac1 wt modul = alters GTP binding to wildtype human Rac1; P63000; GST-Rac1 beads, fluorescent GTP binding, flow cytometry; actives lie on both sides; 0 = cold GTP competed, 100 = untreated; GTP binding activity (% of control), % at 10 µM; 190,000 tested, 0.27% active; AID 757;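 active means GTP binding activity at least 20 points away from the 100% control level, either lower or higher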
# Rac1 act GTP bind = modulators of GTP binding to human Rac1 activated mutant | GST-Rac1 activated beads, fluorescent GTP binding, flow cytometry; actives lie on both sides; 100% means binding = to untreated wells | percent activity (GTP binding), % at 10 µM | 190,000 tested, 0.11% active | AID 764;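 active means GTP binding at least 20 percentage points away from the 100% baseline, in either direction, so actives lie on both sides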
# HRas wt GTP bind = changes GTP binding to wildtype human HRas. 190,000 tested, 0.14% active. P01112. GST-Ras wt beads, Bodipy-FL-GTP binding, flow cytometry; actives lie on both sides. GTP binding activity, % at 10 µM. AID 759;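 active means GTP binding activity at least 20% away from the 100% baseline, either lowered as inhibitor or raised as activator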;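 further: 0% = unlabeled GTP competition control and 100% = no-compound control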
# Target sequence (P01112 whole entry, looked up): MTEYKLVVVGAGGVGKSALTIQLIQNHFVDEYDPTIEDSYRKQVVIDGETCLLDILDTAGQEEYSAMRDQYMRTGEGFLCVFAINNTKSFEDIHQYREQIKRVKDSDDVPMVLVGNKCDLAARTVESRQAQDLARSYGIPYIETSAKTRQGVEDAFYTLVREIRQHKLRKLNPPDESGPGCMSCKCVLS
# Rab7 wt GTP bind = dog Rab7 wildtype GTP binding, inhibitors and activators. 190,000 tested, 0.055% active. GTP binding activity (percent of control), % at 10 µM. GST-Rab7 beads, fluorescent GTP binding, flow cytometry; actives lie on both sides; untreated = 100%, excess cold GTP = 0%;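 active means fluorescent GTP binding to Rab7 beads changed by at least 20 points from the 100% baseline, either direction, mostly lower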;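 further: median green fluorescence of bound Bodipy-FL-GTP per Rab7 bead population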
# * = called active by the depositor; [ ] = another dose, or the depositor's remark. Only some compounds are listed: those with a hit (about 0.38% of all), similar ones and a draw of the others.
SMILES,Rab2 wt GTP,Cdc42 wt GTP,Rac1 wt modul,Rac1 act GTP bind,HRas wt GTP bind,Rab7 wt GTP bind
CC1N(C)c2cc(NC(=O)c3cccs3)c(P(=O)(Nc3ccc([N+](=O)[O-])cc3)N3CCOCC3)cc2C1(C)C (centres undefined),100,97,98,97,98,106
COc1ccc(-n2c(NC(=O)c3ccc(Br)o3)c(C#N)c3nc4ccccc4nc32)cc1,79*,77*,79*,79*,81,85
COc1ccc(CN2CCNC(=O)C2CC(=O)N(C)Cc2ccon2)c(OC)c1 (centres undefined),98,97,99,95,98,97
Cc1nc2ncccn2c1-c1csc(Nc2ccccc2)n1,62*,67*,60*,80,59*,83
COC(=O)c1c(N2C(=O)[C@H]3[C@@H](C2=O)[C@]2(C(=O)Nc4ccccc42)N2CCC[C@@H]32)sc(C)c1C,102,99,103,95,100,112
CCOc1ccc(Cc2n[nH]c(=S)n2Cc2ccccc2)cc1,96,94,99,93,97,101
O=S(=O)(Cc1ccccc1)N1CCc2ccccc21,37*,94,102,96,95,98
Cc1nc2sc(C(=O)Nc3ccccc3)c(N)c2c(C)c1[N+](=O)[O-],99,97,93,97,98,101
Cc1ccc(CNc2oc(-c3ccco3)nc2S(=O)(=O)c2ccccc2)cc1,99,94,99,96,97,97
O=C1CC(N(CCc2ccccc2)C(=S)Nc2cc(Cl)ccc2Cl)C(=O)N1c1c(Cl)cccc1Cl (centres undefined),96,97,97,95,97,94
Cc1cccc(C)c1NC(=O)C(c1ccc([N+](=O)[O-])cc1)N(C)C(=O)c1ccccn1 (centres undefined),97,96,103,101,101,98
O=C(O)CC/C(=C\c1ccc(N2CCCC2)c([N+](=O)[O-])c1)c1nc2ccccc2s1,74*,75*,82,75*,79*,81
NC(N)=NS(=O)(=O)c1ccc(NC(=S)NC(=O)c2ccc3c(c2)OCO3)cc1,114,109,123*[activator],105,111,100
O=C(NC1CCCCC1)c1noc2c1CCCCC2,110,114,120*[activator],102,109,105
CCn1cc(C(=O)O)c(=O)c2cc(F)c(N/N=C/c3ccccc3[N+](=O)[O-])cc21,58*,82,64*,78*,63*,77*
CC(SC(=S)N(C)Cc1cccs1)C(=O)O (centres undefined),140*[activator],168*[activator],196*[activator],144*[activator],140*[activator],136*[activator]
Cc1ccc(N=Nc2c(=O)[nH]n3c(C)cc(C)nc23)cc1,100,100,98,95,97,99
CO/N=C/NC(=O)NOCc1ncc(C(F)(F)F)cc1Cl,115,118,123*[activator],104,113,104
COc1ccc(-c2cc(C(F)(F)F)c3c(n2)sc2c(O)cc(=O)[nH]c23)c(OC)c1,78*,89,80,89,80,93
CC1(C)Cc2c(sc(NC(=O)c3ccc(Br)o3)c2C#N)CO1,112,148*[activator],167*[activator],118,104,99
CCCS(=O)(=O)c1nnnn1-c1cccc(OC)c1,89,80,91,78*,91,90
O=S1(=O)N=C(N(CCO)/N=C/c2ccncc2)c2ccccc21,66*,64*,56*,76*,67*,83
Cn1c(O)c(N=NC(=O)c2ccccc2O)c2ccccc21,92,93,96,93,94,98
Nc1ccc2c(c1)C(=O)C(=O)c1ccccc1-2,84,70*,88,84,85,92
CC(C)Cc1nc2oc3c(Cl)ncnc3c2c2c1CCC2,99,100,101,99,101,97
SMILES,Rab2 wt GTP,Cdc42 wt GTP,Rac1 wt modul,Rac1 act GTP bind,HRas wt GTP bind,Rab7 wt GTP bind
O=C(CCN1CCCCC1)c1ccc2c(c1)OCCO2,103,105,108,102,103,103
CCN(CC)C(=S)SCC(=O)Nc1nc(=O)c2ccccc2s1,95,94,99,96,96,93
Cc1nnc(NC(=O)CSc2ccc3nnc(-c4ccccn4)n3n2)s1,93,92,98,94,97,104
O=C(O)C1C2C=CC(C2)C1C(=O)N1CCOCC1 (centres undefined),36*,39*,33*,37*,43*,22*
CC(=O)OCC1=C(C(=O)O)N2C(=O)C(NC(=O)CCn3nc(C(F)(F)F)c(Br)c3C3CC3)C2SC1 (centres undefined),92,94,95,93,93,96
O=C(O)/C=C\C(=O)Nc1cccc(C(=O)Nc2cccc(O)c2)c1,83,85,76*,89,87,95
CCCCNS(=O)(=O)c1ccc(NC(=O)Cc2ccc(OC)cc2)cc1,95,94,98,95,96,93
Cc1nn(Cc2ccccc2)c(Cl)c1C(=O)OC(C)C#N (centres undefined),94,97,97,93,94,92
O=C(CSc1ccc2nnc(-c3ccccn3)n2n1)Nc1nccs1,62*,65*,54*,73*,68*,80
CC(C)CN(C(=O)COC(=O)c1c(Cl)ccc(Cl)c1Cl)C1CCS(=O)(=O)C1 (centres undefined),94,93,98,97,96,96
COc1cccc(OC)c1OCCCOc1ccc(C)cc1Br,99,93,98,99,97,92
Cc1ccc(Sc2ncccc2C(=O)O)c(C)c1,124*[activator],126*[activator],135*[activator],127*[activator],123*[activator],106
COC(=O)C1=C(C)NC(=O)/C1=C\c1cc(C)n(-c2c(C)cccc2C)c1C,123*[activator],121*[activator],113,110,122*[activator],112
COc1ccc(C(=O)NC(=S)N2CC(C)OC(C)C2)cc1 (centres undefined),98,154*[activator],137*[activator],98,91,93
O=c1c2c(-c3ccccc3)csc2nc2c3ccccc3c(NCCN3CCOCC3)nn12,65*,69*,55*,82,65*,70*
COc1ccc(NC(=O)Cn2cnc3sc(C)c(S(=O)(=O)N4CCOCC4)c3c2=O)c(OC)c1,95,89,91,92,91,100
CCOC(=O)c1cc([N+](=O)[O-])c([N+](=O)[O-])cc1NC(C)=O,91,78*,96,80,93,91
CC(=O)c1sc(N/N=C2\CC3CC2C(C)C3(C)C)nc1C (centres undefined),100,98,100,98,100,105
O=C(Cc1ccccc1)c1c[nH]c(C(=O)NC2CCCC2)c1,99,100,100,94,97,95
COc1ccc(-n2cc(-c3ccc(C)cc3)[n+]3c2SCC3)cc1,103,100,103,100,101,96
Cc1cc(C(=O)N=Nc2c(O)n(C(C)C)c3ccccc23)n[nH]1,96,94,93,93,96,97
COc1cccc2c(SCC(=O)N/N=C/c3ccc(O)cc3O)cc(C)nc12,66*,66*,66*,83,72*,85

# Assay outcomes: PubChem BioAssay, NMMLSC
